Shown are actives, neighbours in structure and some others; about 2.5% of the full set was active somewhere.
MCL1 BIM primary = MCL1-BIM-BH3 interaction inhibition (human); Q07820; GST-MCL1 / FITC-Bim-BH3 fluorescence polarization; inhibition, % at 10.9 µM; 320,000 compounds, 0.68% hits; AID 2057;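 active = inhibition above the mean inhibition of all tested compounds plus 3 SD, set per campaign, cut at about 40% in these data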;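 also: 0% = DMSO wells and 100% = unlabeled Bim-BH3 peptide control; higher means more loss of mP so more displacement of Bim peptide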
Target sequence (Q07820 whole entry, looked up): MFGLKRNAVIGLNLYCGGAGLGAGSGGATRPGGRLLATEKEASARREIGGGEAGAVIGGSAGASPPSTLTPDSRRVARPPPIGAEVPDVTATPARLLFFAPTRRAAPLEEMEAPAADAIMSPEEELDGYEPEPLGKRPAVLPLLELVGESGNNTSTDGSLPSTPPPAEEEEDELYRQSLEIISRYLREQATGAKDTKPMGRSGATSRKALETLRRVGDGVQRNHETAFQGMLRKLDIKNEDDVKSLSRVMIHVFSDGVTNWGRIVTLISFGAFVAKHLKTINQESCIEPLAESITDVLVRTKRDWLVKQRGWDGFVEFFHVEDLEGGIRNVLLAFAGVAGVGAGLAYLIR
14-3-3 Bad inh = disrupts binding of bovine 14-3-3 zeta to phospho-Bad peptide. P63103. TR-FRET 14-3-3zeta/Dy647-pBad peptide displacement, 1 h. inhibition, % at 21.7 µM. 220,000 compounds, 0.71% hits. AID 781;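 active = inhibition above about 70%, limit read from the data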;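 also: 0% = full 14-3-3 plus peptide FRET controls and 100% = background without 14-3-3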
Target sequence (P63103 whole entry, looked up): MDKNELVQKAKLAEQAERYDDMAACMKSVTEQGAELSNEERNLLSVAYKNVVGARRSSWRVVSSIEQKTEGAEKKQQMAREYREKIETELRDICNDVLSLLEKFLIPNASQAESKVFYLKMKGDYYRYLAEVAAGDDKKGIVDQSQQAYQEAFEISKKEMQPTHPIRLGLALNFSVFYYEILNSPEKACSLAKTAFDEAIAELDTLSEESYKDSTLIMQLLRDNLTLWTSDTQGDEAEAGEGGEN
Mcl1 Bid PPI = Mcl-1/Bid interaction inhibition; Q07820; inhibition, % at 21.7 µM; TR-FRET Mcl-1/Bid-Dy647 peptide binding, 1536-well; 220,000 compounds, 0.97% hits; AID 1021;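 active = compounds that cut the binding signal by more than half at the single screening dose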;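 also: His-tagged Mcl-1 with europium anti-His antibody binding Bid BH3 peptide; 0% = Mcl-1 plus peptide wells and 100% = peptide-only wells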
Mcl-1 Bim block = human Bim-Mcl-1 interaction inhibition | Q07820 | Bead-based flow cytometry, Bim peptide-Mcl-1 binding | inhibition, % at 10 µM | 190,000 compounds, 0.1% hits; in the data active = inhibition above about 40%;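 also: 0% = no compound tracer wells and 100% = peptide blocker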
Mcl1 Noxa PPI = Mcl-1/Noxa interaction inhibition. AID 1022. Q07820. 220,000 compounds, 1.5% hits. inhibition, % at 21.7 µM. TR-FRET Mcl-1/Noxa peptide binding, 2 h;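 active = compounds that cut the protein-peptide binding signal by more than 50% relative to plate controls in a single-dose test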;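 also: His-tagged Mcl-1 with rhodamine Noxa BH3 peptide and terbium anti-His antibody; 0% = Mcl-1 plus Noxa peptide wells and 100% = peptide-only wells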
Numbers without * were called inactive; / = not tested or not shown; [ ] = another dose, or the depositor's remark.

SMILES	MCL1 BIM primary	14-3-3 Bad inh	Mcl1 Bid PPI	Mcl-1 Bim block	Mcl1 Noxa PPI
O=C(c1cncc(Br)c1)N1CCCc2ccccc21	2.2	3.3	-14.9	-5.0	8.7
O=C1c2ccccc2C(=O)C1c1ccnc2ccccc12	-5.7	62.4	14.1	2.0	30.9
O=C1/C(=C\c2ccc(O)cc2)SC(=S)N1c1cccnc1	11.7	32.5	6.5	0.0	73.1*
O=S(=O)(c1ccc(-c2ccon2)s1)N1CCN(c2ccncc2)CC1	0.4	46.4	-13.5	/	71.6*
COC(=O)Cc1nnc(Nc2cccc(C)c2)c2ccccc12	-1.8	0.0	-31.5	/	5.9
Cc1cc(C)n(CC(C)NC(=O)c2cc(COc3c(F)cccc3F)on2)n1 (stereo not given)	-2.1	2.9	-1.2	0.0	3.1
Cc1ccc2nc(/C(C#N)=C\c3ccc(Oc4ccc(C(F)(F)F)cc4[N+](=O)[O-])cc3)[nH]c2c1	-11.7	-5.9	-27.7	-3.0	51.4*
CCC1Cc2c(nc(N)c3c(N)nc(N4CCCCC4)c(C#N)c23)O1 (stereo not given)	8.9	-16.6	-53.5	-3.0	10.7
CC(C)COc1ccc(C(=O)N/C(=C\c2cccc([N+](=O)[O-])c2)C(=O)OC(C)C)cc1	-3.4	-1.1	-5.9	-2.0	18.0
NC(=O)NC(CC(=O)NCCc1ccc(S(N)(=O)=O)cc1)c1ccc(Cl)cc1 (stereo not given)	-3.6	-0.1	83.6*	/	3.2
COc1cc(/C=C2/S/C(=N/S(=O)(=O)c3ccccc3)NC2=O)c([N+](=O)[O-])cc1OC	46.2*	5.6	20.8	0.0	29.4
COc1ccc(/C=C/C(=O)O)cc1S(=O)(=O)N1CCCC1	6.6	/	/	/	/
O=C1C2CC=C(Cl)CC2C(=O)N1CN(Cc1ccco1)CN1C(=O)C2CC=C(Cl)CC2C1=O (stereo not given)	51.4*	-0.2	-77.3	-3.0	39.3
CCC(C)(C)n1nnnc1C(c1cc2cc(C)cc(C)c2[nH]c1=O)N1CCN(C(=O)c2ccco2)CC1 (stereo not given)	5.6	12.9	5.6	-4.0	23.6
O=C(N/N=C/c1cccc([N+](=O)[O-])c1)c1cccs1	-0.2	5.2	6.6	71.0*	16.2
Cc1cc(C)c(S(=O)(=O)Nc2cc(SCC(=O)O)c(O)c3ccccc23)cc1C	27.3	67.8	29.4	0.0	82.1*
CCCC(=Nc1ccc(N)cc1)C1=C(O)C(C(=O)OC)C(C)(C)CC1=O (stereo not given)	49.3*	-6.4	-9.2	1.0	17.6
O=C(Nc1ccc2oc(-c3cccnc3)nc2c1)c1cc2ccccc2o1	-3.6	-248.9	37.6	1.0	30.7
O=C(Nc1cccc(-c2csc(-c3ccccc3)n2)c1)c1cccs1	0.0	-1.8	96.3*	1.0	-7.8
Cc1cnc(C(=O)Nc2ccc(N3CCCCC3)cc2)cn1	2.4	0.0	-33.9	-4.0	5.5
Cc1nc(-c2ccccc2)cn(O)c1=O	/	71.9*	42.8	-2.0	12.3
COc1nc(-c2ccccc2)cc(-c2ccc3c(c2)OCO3)c1C#N	8.7	-3.0	55.7*	/	15.1
Cc1c(C(=O)N/N=C/c2ccc(-c3ccccc3[N+](=O)[O-])o2)sc(N)c1C#N	3.1	21.1	80.0*	-3.0	99.3*
CN1C(=O)/C(=C/c2cn(CC(=O)N3CCCCC3)c3ccccc23)c2ccccc21	-10.3	-9.8	-22.7	-3.0	97.0*
Cc1c(N(C)C(=O)C23CC4CC(CC(C4)C2)C3)c(=O)n(-c2ccccc2)n1C	4.5	9.2	-5.2	0.0	6.7
SMILES	MCL1 BIM primary	14-3-3 Bad inh	Mcl1 Bid PPI	Mcl-1 Bim block	Mcl1 Noxa PPI
Cc1cc2nc(-c3ccc(SCC(=O)Nc4nccs4)nc3)[nH]c2cc1C	/	15.5	24.6	-6.0	73.3*
CC(C)NC(=O)c1cc(-c2cccs2)on1	1.6	70.8*	7.7	-1.0	10.3
NC(=O)COC(=O)c1cc(-c2ccco2)nc2ccccc12	25.0	2.4	9.4	/	60.7*
CCN1CCN(C(=S)NCCc2ccccc2)CC1	15.2	84.9*	4.2	2.0	11.3
Clc1ccc(/C=N/c2c(-c3ccco3)nc3ccccn23)cc1	47.0*	-11.3	-43.7	3.0	49.7
O=C1/C(=C/c2ccc(O)c([N+](=O)[O-])c2)SC(=S)N1Cc1ccccc1	-9.1	-1.2	13.4	-2.0	56.4*
COc1ccc2o/c(=N\O)c(C(=O)Nc3ccccc3OC)cc2c1	-73.7	4.3	14.2	-7.0	59.6*
CCOC(=O)C(C(C)=O)c1c(Br)c(O)c(O)c2c(C(=O)c3ccc(C)cc3)coc12 (stereo not given)	25.9	24.5	19.7	4.0	67.5*
CCN1CCCC1CNCc1cccc(OC)c1OCc1ccc(F)cc1 (stereo not given)	-1.9	77.2*	5.2	-3.0	10.0
CCOc1ccc(Cc2nnc(SCC(=O)Nc3ccc(C(C)=O)cc3)[nH]c2=O)cc1	5.7	/	/	/	/
CC(C)(C)N1C(=O)Cc2c1nc(N)c1c(N)nc(N3CCCCC3CO)c(C#N)c21 (stereo not given)	56.4*	21.6	-10.5	2.0	46.9
COC(=O)CSc1nc(N2CCOCC2)c2c(c1C#N)CCCC2	-1.5	8.6	-18.7	/	18.2
O=C(O)c1ccccc1NSc1ccccc1[N+](=O)[O-]	20.1	-7.1	2.3	51.0*	21.9
COc1ccc(S(=O)(=O)N2CCCC2)cc1C(=O)N1CCOCC1	-3.7	-3.4	4.7	-2.0	5.0
CCn1c2ccccc2c2cc(NC(=O)CNCc3ccccc3OC)ccc21	2.2	/	/	/	/
COC(=O)c1cc2ccccn2c2c(C(=O)OC)c(C(=O)OC)cc1-2	20.9	-29.1	-73.4	5.0	22.4
COc1cc(C(=O)NCC(C)C)cc(OC)c1OC	3.0	21.3	-25.4	0.0	-6.7
Cc1cccn2c(=O)c(/C=N/O)c(Nc3ccccc3F)nc12	-9.8	86.9*	54.5*	/	-28.5
Brc1ccccc1OCCCCn1cnc2ccccc21	1.8	-3.4	-3.7	-3.0	8.0
CC1(C)Cc2c(sc3ncn4c(=S)[nH]nc4c23)CO1	1.6	-10.2	-57.1	0.0	67.1*
Cc1ccc(NC2=Nc3ccccc3N3C2=Nc2c(c(C)nn2-c2ccccc2)C3c2ccc(O)c(O)c2)cc1 (stereo not given)	/	-11.8	2.0	7.0	18.1
CC(N=C1NC(C)(C)Cc2ccccc21)C(=O)O (stereo not given)	3.9	91.3*	-9.5	1.0	-3.6
COc1ccc(S(=O)(=O)N(CC(=O)NC2CC2)C2CCCCC2)cc1Cl	6.9	-0.8	-0.7	-2.0	5.4
COc1cc(/C=C2\S/C(=N/S(=O)(=O)Cc3ccccc3)NC2=O)c([N+](=O)[O-])cc1OC	23.0	5.8	6.1	/	11.2
CN(C(=S)NC(=O)c1ccccc1)c1c(N)n(Cc2ccccc2)c(=O)[nH]c1=O	7.1	-0.6	-35.1	/	6.6
COc1cc(O)c(CCC(=O)c2cc(OC)c(OC)c(OC)c2)c(OC)c1	4.3	6.1	-36.8	-3.0	-5.7
COc1cc(OC)cc(C(=O)Nc2cccnc2)c1	2.3	-8.8	-21.1	0.0	-1.5
COCCCNC(=O)c1cc2c(=O)n3cc(C)ccc3nc2nc1NCC1CCCO1 (stereo not given)	7.0	0.2	65.6*	-10.0	-1.1
O=C(c1cccc(Cl)c1)N1CCN(Cc2ccncc2)CC1	/	24.7	32.6	-6.0	18.6

High-throughput results from PubChem BioAssay.
